Assay results reported in PubChem BioAssay AID1159580 (chemical genetic matrix, 2015).
In all, about 5,500 compounds went through this assay and about 2,000 (36%) were called active. About 18% were inconclusive and are not listed. This is one part of the list. Values without a mark were called inactive. No stated cut-off is given here; in the data, active means normalized growth mostly below about 0.91 (no sharp cut-off); inconclusive means no clear call, values can overlap the other calls; inactive means mostly above about 0.92.

Experiment: chemical genetic growth profiling, strain panel (AID 1159580);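 further: tested at 20 µM; growth read once vehicle control cultures reached saturation at 30 °C; 1 = growth at the plate median or of vehicle wells; lower values mean less growth of the strain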
Conditions: S. cerevisiae deletion strains, growth OD

Which results are given for `CC(C)c1c(O)ccc2c1CCC1[C@@](C)(C=O)CCC[C@]21C` (stereo partly specified)?
normalized growth (locus YKL068W, hits give low values): 0.969; normalized growth (locus YKL085W, strain MDH1 (second series), hits give low values): 0.583 (active); normalized growth (locus YKL085W, strain MDH1, hits give low values): 0.583 (active); normalized growth (locus YKL160W, strain elf1, hits give low values): 0.915; normalized growth (locus YKL190W, strain CNB1, hits give low values): 0.154 (active); normalized growth (locus YKR001C, strain vps1, hits give low values): 0.0888 (active); normalized growth (locus YKR026C, strain gcn3, hits give low values): 1; normalized growth (locus YKR091W, strain srl3, hits give low values): 1.01; normalized growth (locus YLL001W, strain dnm1, hits give low values): 0.964; normalized growth (locus YLL026W, hits give low values): 0.79 (active); normalized growth (locus YLL041C, strain sdh2, hits give low values): 0.895 (active); normalized growth (locus YLR027C, strain aat2, hits give low values): 0.653 (active); normalized growth (locus YLR039C, strain RIC1, hits give low values): 0.148 (active); normalized growth (locus YLR058C, strain SHM2, hits give low values): 0.352 (active); normalized growth (locus YLR102C, strain apc9, hits give low values): 0.432 (active); normalized growth (locus YLR113W, strain HOG1, hits give low values): 0.782 (active); normalized growth (locus YLR221C, strain rsa3, hits give low values): 0.692 (active); normalized growth (locus YLR258W, strain gsy2, hits give low values): 0.768 (active); normalized growth (locus YLR262C, strain YPT6 (second series), hits give low values): 0.255 (active); normalized growth (locus YLR262C, strain YPT6, hits give low values): 0.219 (active); normalized growth (locus YLR268W, strain sec22, hits give low values): 0.411 (active); normalized growth (locus YLR320W, strain mms22, hits give low values): 0.62 (active); normalized growth (locus YLR330W, strain CHS5, hits give low values): 0.228 (active); normalized growth (locus YLR342W, strain FKS1 (second series), hits give low values): 0.208 (active); normalized growth (locus YLR342W, strain FKS1, hits give low values): 0.774 (active); normalized growth (locus YLR357W, strain rsc2, hits give low values): 1.11; normalized growth (locus YLR370C, strain arc18, hits give low values): 1.01; normalized growth (locus YLR371W, strain rom2, hits give low values): 0.317 (active); normalized growth (locus YLR384C, strain iki3, hits give low values): 1.02; normalized growth (locus YLR418C, strain cdc73, hits give low values): 0.137 (active); normalized growth (locus YML016C, strain PPZ1, hits give low values): 0.8 (active); normalized growth (locus YML032C, strain rad52, hits give low values): 0.467 (active); normalized growth (locus YML120C, strain ndi1, hits give low values): 0.465 (active); normalized growth (locus YML124C, strain tub3, hits give low values): 0.507 (active); normalized growth (locus YMR058W, strain fet3, hits give low values): 0.991; normalized growth (locus YMR078C, strain ctf18, hits give low values): 0.422 (active); normalized growth (locus YMR125W, strain sto1, hits give low values): 1.01; normalized growth (locus YMR129W, hits give low values): 0.972; normalized growth (locus YMR205C, strain PFK2, hits give low values): 0.617 (active); normalized growth (locus YMR223W, strain ubp8, hits give low values): 0.429 (active); normalized growth (locus YMR231W, strain pep5, hits give low values): 1.04; normalized growth (locus YMR307W, strain GAS1, hits give low values): 0.306 (active); normalized growth (locus YNL067W, strain RPL9B, hits give low values): 0.583 (active); normalized growth (locus YNL071W, strain lat1, hits give low values): 0.424 (active); normalized growth (locus YNL183C, strain NPR1, hits give low values): 0.83; normalized growth (locus YNL209W, strain ssb2, hits give low values): 0.959; normalized growth (locus YNL233W, strain BNI4, hits give low values): 0.172 (active); normalized growth (locus YNL248C, strain rpa49, hits give low values): 1.04; normalized growth (locus YNL250W, strain rad50, hits give low values): 0.868 (active); normalized growth (locus YNL271C, strain bni1, hits give low values): 0.875 (active); normalized growth (locus YNL298W, strain CLA4, hits give low values): 0.847 (active); normalized growth (locus YNL307C, strain MCK1, hits give low values): 0.0743 (active); normalized growth (locus YNL322C, strain KRE1 (second series), hits give low values): 1.02; normalized growth (locus YNL322C, strain KRE1, hits give low values): 0.333 (active); normalized growth (locus YNR049C, strain mso1, hits give low values): 1.01; normalized growth (locus YNR052C, strain pop2, hits give low values): 0.53 (active); normalized growth (locus YOL006C, strain TOP1, hits give low values): 0.396 (active); normalized growth (locus YOL012C, strain htz1): 1.05; normalized growth (locus YOL147C, strain pex11, hits give low values): 0.205 (active); normalized growth (locus YOR001W, strain rrp6, hits give low values): 0.857 (active); normalized growth (locus YOR061W, strain CKA2, hits give low values): 0.689 (active); normalized growth (locus YOR069W, strain VPS5, hits give low values): 0.668 (active); normalized growth (locus YOR070C, strain gyp1, hits give low values): 0.598 (active); normalized growth (locus YOR080W, strain dia2, hits give low values): 0.996; normalized growth (locus YOR083W, strain WHI5, hits give low values): 0.822 (active); normalized growth (locus YOR106W, strain vam3, hits give low values): 0.563 (active); normalized growth (locus YOR136W, strain idh2, hits give low values): 0.559 (active); normalized growth (locus YOR144C, strain elg1, hits give low values): 0.48 (active); normalized growth (locus YOR184W, strain ser1, hits give low values): 0.153 (active); normalized growth (locus YOR231W, strain MKK1, hits give low values): 0.784 (active); normalized growth (locus YOR265W, strain rbl2, hits give low values): 0.88 (active); normalized growth (locus YOR270C, strain vph1, hits give low values): 0.739 (active); normalized growth (locus YOR290C, strain snf2, hits give low values): 0.909; normalized growth (locus YOR316C, strain cot1, hits give low values): 0.49 (active); normalized growth (locus YPL051W, strain arl3, hits give low values): 0.769 (active); normalized growth (locus YPL055C, strain LGE1, hits give low values): 0.147 (active); normalized growth (locus YPL078C, strain atp4, hits give low values): 0.996; normalized growth (locus YPL106C, strain sse1, hits give low values): 0.94; normalized growth (locus YPL240C, strain hsp82, hits give low values): 0.626 (active); normalized growth (locus YPL241C, strain CIN2, hits give low values): 0.487 (active); normalized growth (locus YPL256C, strain CLN2, hits give low values): 0.814 (active); normalized growth (locus YPR119W, strain clb2, hits give low values): 0.305 (active); normalized growth (locus YPR141C, strain kar3, hits give low values): 0.999; normalized growth (locus YPR163C, strain tif3, hits give low values): 0.345 (active); normalized growth (locus YPR167C, strain met16, hits give low values): 0.314 (active); normalized growth (strain wtn01, hits give low values): 0.304 (active)
